Inconclusive results are not listed. Where a call stands in place of a potency, no number is given. Activity calls are given as the source filed them. Unless noted, calls come from the whole dose curve; as a rule, active = well fitted curve in the direction sought with a large enough effect; inconclusive = small, poorly fitted or top-dose-only effect, or another doubt; inactive = no such curve, though single readings can be large; an effect the other way counts as inactive or inconclusive.
Key:
[1] = target: Cytochrome P450 2C9 (Homo sapiens) (UniProt P11712); experiment: Cytochrome P450 family 2 subfamily C member 9 (CYP2C9) small molecule antagonists: luciferase biochemical (cell-free) qHTS assay (AID 1645842; active = well fitted curve in the direction sought with a large enough effect in the repeat runs; an effect the other way counts as inactive or inconclusive; note: nearly all actives have a fitted effect of over 55% in size; note: potency is the fitted concentration of half-maximal effect; for activity change, negative = inhibition: series mostly up to about 57 µM)
Sequence of Cytochrome P450 2C9 (Homo sapiens) (P11712 whole entry, looked up): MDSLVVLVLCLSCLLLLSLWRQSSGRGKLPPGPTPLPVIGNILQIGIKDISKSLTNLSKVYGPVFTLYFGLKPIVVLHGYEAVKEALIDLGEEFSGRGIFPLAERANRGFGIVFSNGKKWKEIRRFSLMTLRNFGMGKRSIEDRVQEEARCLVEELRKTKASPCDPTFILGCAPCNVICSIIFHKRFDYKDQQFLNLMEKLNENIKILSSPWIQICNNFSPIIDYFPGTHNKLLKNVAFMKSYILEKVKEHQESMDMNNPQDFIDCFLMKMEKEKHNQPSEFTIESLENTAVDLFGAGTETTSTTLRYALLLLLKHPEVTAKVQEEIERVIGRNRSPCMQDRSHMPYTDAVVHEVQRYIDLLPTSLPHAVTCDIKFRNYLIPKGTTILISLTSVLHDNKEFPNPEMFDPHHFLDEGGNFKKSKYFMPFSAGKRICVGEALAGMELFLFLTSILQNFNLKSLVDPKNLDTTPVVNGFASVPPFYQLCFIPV
Procedure, shortened: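 P450-Glo CYP2C9 system: proluciferin substrate with enzyme in mix containing 0.4% BSA, 10 min at room temperature, then NADPH regeneration solution added and incubated 1 h at 37C. Detection reagent stopped reaction; luminescence read after 20 min as RLU.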

[2] = Primary qHTS for inhibitors of nuclear receptor binding SET domain protein 2 (NSD2) in an isogenic RCH-ACV NSD2 p.E1099K mutant (9B) (AID 1645876); note: nearly all actives have a fitted effect of over 70% in size
[3] = Primary qHTS for inhibitors of nuclear receptor binding SET domain protein 2 (NSD2) in an RCH-ACV wild type WT cells (2C) (AID 1645877); note: nearly all actives have a fitted effect of over 70% in size

SMILES | Potency [1] | Potency [2] | Potency [3] | activity change, negative = inhibition [1] | outcome [2] | activity change, negative = cell killing [3]
COc1ccc(Cc2cnc(N)nc2N)cc1OC | inactive | inactive | inactive |  |  | 
CC1(C)S[C@@H]2[C@H](N=CN3CCCCCC3)C(=O)N2[C@H]1C(=O)O | inactive | inactive | inactive |  |  | 
CC(N)CCCC(C)(C)O (stereo not given) | inactive | inactive | inactive |  |  | 
O=C(O)CCCCC1CCSS1 (stereo not given) | inactive | inactive | inactive |  |  | 
CC[N+](C)(CC)CCOC(=O)C1c2ccccc2Oc2ccccc21 | inactive | inactive | inactive |  |  | 
CC(C)(C)NCC(O)COc1cccc2c1CCC(=O)N2 (stereo not given) | inactive | inactive | inactive |  |  | 
CCOC(=O)[C@H](CCc1ccccc1)N[C@@H](C)C(=O)N1CCC[C@H]1C(=O)O | inactive | inactive | inactive |  |  | 
CN1C(=O)CC(c2ccccc2)C1=O (stereo not given) | inactive | inactive | inactive |  |  | 
Cc1c(Cn2ccnc2)c2ccccc2n1CCC(=O)O | 1.95 µM (active) | inactive | inactive |  |  | 
CCOC(N)=O | inactive | inactive | inactive |  |  | 
CCOC(=O)OC(C)OC(=O)[C@@H]1N2C(=O)[C@@H](NC(=O)[C@H](N)c3ccccc3)[C@H]2SC1(C)C (stereo not given in full) | inactive | inactive | inactive |  |  | 
COc1ccc(C(=O)NCc2ccc(OCCN(C)C)cc2)cc1OC | inactive | inactive | inactive |  |  | 
CCN[C@H]1CN(CCCOC)S(=O)(=O)c2sc(S(N)(=O)=O)cc21 | inactive | inactive | inactive |  |  | 
C[N+](C)(C)CC[N+]1(C)Cc2c(Cl)c(Cl)c(Cl)c(Cl)c2C1 | inactive | inactive | inactive |  |  | 
C/C=C1\[C@H]2C=C(C)C[C@]1(N)c1ccc(=O)[nH]c1C2 | inactive | inactive | inactive |  |  | 
Nc1ncnc(Nc2ccccc2)n1 | inactive | inactive | inactive |  |  | 
O=C(/C=C/c1ccccc1)OCc1ccccc1 | 12.3 µM (active) | inactive | inactive |  |  | 
COc1ccc(C(=O)N2CCN(CC(=O)N3CCOCC3)CC2)cc1 | inactive | inactive | inactive |  |  | 
O=C1CC[C@@H](C(=O)O)N1 | inactive | inactive | inactive |  |  | 
C[n+]1ccccc1/C=N/O | inactive | inactive | inactive |  |  | 

SMILES | Potency [1] | Potency [2] | Potency [3] | activity change, negative = inhibition [1] | outcome [2] | activity change, negative = cell killing [3]
CCN(CC)CCc1nc(-c2ccccc2)no1 | inactive | inactive | inactive |  |  | 
OCC(O)CS (stereo not given) | inactive | inactive | inactive |  |  | 
CCOc1cc(NC(C)=O)ccc1C(=O)OC | inactive | inactive | inactive |  |  | 
CN1CC(=O)NC1=N | inactive | inactive | inactive |  |  | 
O=C(O)c1ccc(OCCCOc2ccc(C(=O)O)cc2)cc1 | inactive | inactive | inactive |  |  | 
FC(F)(F)C(Cl)Br (stereo not given) | inactive | inactive | inactive |  |  | 
CCCCCCCCCCCCCCCCCCO | inactive | inactive | inactive |  |  | 
CCCCCCCC(=O)OCC(COC(=O)CCCCCCC)OC(=O)CCCCCCC | inactive | inactive | inactive |  |  | 
CC(=O)Nc1ccc(C(=O)O)cc1 | inactive | inactive | inactive |  |  | 
COc1ccc(-c2cc(=O)c3c(O)cc(O[C@@H]4O[C@H](CO[C@@H]5O[C@@H](C)[C@H](O)[C@@H](O)[C@H]5O)[C@@H](O)[C@H](O)[C@H]4O)cc3o2)cc1O | inactive | inactive | inactive |  |  | 
O=C1c2ccccc2S(=O)(=O)N1CCCCN1CCN(c2ncccn2)CC1 | 11 µM (active) | inactive | inactive |  |  | 
C[N+](C)(C)CC(O)CC(=O)[O-] (stereo not given) | inactive | inactive | inactive |  |  | 
Cc1cc(O)cc(C)c1Cl | inactive | inactive | inactive |  |  | 
CCCNC(C)C(=O)Nc1c(C)csc1C(=O)OC (stereo not given) | inactive | inactive | inactive |  |  | 
Cn1c([N+](=O)[O-])cnc1COC(N)=O | inactive | inactive | inactive |  |  | 
CCCCCCCCCCOc1cc2c(=O)c(C(=O)OCC)c[nH]c2cc1OCC |  |  |  | 5.88% [at 4.83 µM] (inactive) | inactive [at 4.96 µM] | 4.45% [at 4.96 µM] (inactive)
O=S1(=O)OC(c2ccc(O)cc2)(c2ccc(O)cc2)c2ccccc21 | 1.95 µM (active) | inactive | inactive |  |  | 
C=CCNC(N)=S | inactive | inactive | inactive |  |  | 
C/C(=C(\CCO)SS/C(CCO)=C(\C)N(C=O)Cc1cnc(C)nc1N)N(C=O)Cc1cnc(C)nc1N | inactive | inactive | inactive |  |  | 
COc1cc(O)cc(O)c1 | inactive | inactive | inactive |  |  | 

— PubChem BioAssay (NCATS)
